Test results from a collection of fitness landscapes (doi:10.1126/science.1257360).
Whole data set: some 140,000 sequences, median “enrichment ratio after two sorts for PhoP signalling” near 0, cut for the highest 2% near 11. What follows is part of a selection rich in the highest values, with near analogues and random picks from the rest.

B1: PhoQ; a variant is named by its letters at X, in order, P23837 (parent)
chain: MKKLLRLFFPLSLRVRFLLATAAVVLVLSLAYGMVALIGYSVSFDKTTFRLLRGESNLFYTLAKWENNKLHVELPENIDKQSPTMTLIYDENGQLLWAQRDVPWLMKMIQPDWLKSNGFHEIEADVNDTSLLLSGDHSIQQQLQEVREDDDDAEMTHSVAVNVYPATSRMPKLTIVVVDTIPVELKSSYMVWSWFIYVLSANLLLVIPLLWVAAWWSLRPIEALAKEVRELEEHNRELLNPATTRELTSLVRNLNRLLKSERERYDKYRTTLTDLTHSLKTPLXXLQXXLRSLRSEKMSVSDAEPVMLEQISRISQQIGYYLHRASMRGGTLLSRELHPVAPLLDNLTSALNKVYQRKGVNISLDISPEISFVGEQNDFVEVMGNVLDNACKYCLEFVEISARQTDEHLYIVVEDDGPGIPLSKREVIFDRGQRVDTLRPGQGVGLAVAREITEQYEGKIVAGESMLGGARMEVIFGRQHSAPKDE

Variants of: B1
Assay: enrichment ratio after two sorts for PhoP signalling (ratio (wild type AVST 3.29)); higher = more functional
Settings: with PhoP (E. coli)

| Variant | enrichment ratio |
| --- | --- |
| SYVF | 0.277 |
| YEDQ | ≤ 0.25 |
| WFMA | ≤ 0.25 |
| HCRL | ≤ 0.25 |
| RTQY | ≤ 0.25 |
| VMWE | ≤ 0.25 |
| AGDA | ≤ 0.25 |
| MQAV | 18.4 |
| MQAE | ≤ 0.25 |
| MQWI | 14.4 |
| MQRM | ≤ 0.25 |
| MQFS | 3.3 |
| MQSK | ≤ 0.25 |
| MQFQ | 11.9 |
| MQGM | ≤ 0.25 |
| MQFE | ≤ 0.25 |
| MQWM | 14.1 |
| MQRV | ≤ 0.25 |
| MQRA | ≤ 0.25 |
| YMRM | ≤ 0.25 |
| TCKP | ≤ 0.25 |
| RKYE | ≤ 0.25 |
| RKAI | ≤ 0.25 |
| SLME | 2.88 |

| Variant | enrichment ratio |
| --- | --- |
| HFYE | ≤ 0.25 |
| GSHY | ≤ 0.25 |
| QNET | ≤ 0.25 |
| QCSY | ≤ 0.25 |
| EMSY | ≤ 0.25 |
| GCLP | 0.401 |
| LLKQ | ≤ 0.25 |
| RVRE | ≤ 0.25 |
| KLMQ | ≤ 0.25 |
| TLMQ | ≤ 0.25 |
| VVHP | ≤ 0.25 |
| SIMQ | 33.3 |
| KYMQ | ≤ 0.25 |
| VVMQ | 13.3 |
| SRMQ | ≤ 0.25 |
| VYMQ | ≤ 0.25 |
| SYMQ | ≤ 0.25 |
| SLMQ | 11.8 |
| SSMQ | 11.5 |
| FSMQ | 3.93 |
| LNVR | ≤ 0.25 |
| KVQP | ≤ 0.25 |
| FGEF | ≤ 0.25 |
| ATMQ | 3.23 |

| Variant | enrichment ratio |
| --- | --- |
| PWPQ | ≤ 0.25 |
| PECM | ≤ 0.25 |
| VWYR | ≤ 0.25 |
| STMQ | 12 |
| KSMQ | ≤ 0.25 |
| TSMQ | 13.9 |
| SWMQ | ≤ 0.25 |
| NSMQ | ≤ 0.25 |
| SQMQ | 7.7 |
| RQGA | ≤ 0.25 |
| FECY | ≤ 0.25 |
| KYKH | ≤ 0.25 |
| YIRN | ≤ 0.25 |
| FEWK | ≤ 0.25 |
| FYPG | ≤ 0.25 |
| EFYK | ≤ 0.25 |
| IDSN | ≤ 0.25 |
| GCLV | 14.5 |
| VYLV | ≤ 0.25 |
| AYLV | 3.08 |
| AILV | 5.12 |
| VFLV | ≤ 0.25 |
| AKLV | 16.2 |
| KCLV | ≤ 0.25 |

| Variant | enrichment ratio |
| --- | --- |
| VCLV | 13 |
| QCLV | 1.13 |
| ANLV | 14.1 |
| AHLV | 1.12 |
| MKLV | 9.89 |
| RCEW | ≤ 0.25 |
| VEQN | ≤ 0.25 |
| PFRI | ≤ 0.25 |
| SNAR | ≤ 0.25 |
| LYVG | ≤ 0.25 |
| WLGW | ≤ 0.25 |
| SRLV | 0.905 |
| TPLV | ≤ 0.25 |
| AALV | 12.9 |
| IFLV | ≤ 0.25 |
| YALV | 11.1 |
| HKLV | 0.341 |
| TKLV | 23.3 |
| KKLV | ≤ 0.25 |
| SNLV | 15.8 |
| IILV | 1.58 |
| KALV | ≤ 0.25 |
| ICLV | 18.8 |
| EKVF | ≤ 0.25 |

| Variant | enrichment ratio |
| --- | --- |
| HDKH | ≤ 0.25 |
| VLRH | ≤ 0.25 |
| RKNR | ≤ 0.25 |
| SYSF | ≤ 0.25 |
| DGQH | ≤ 0.25 |
| YPAE | ≤ 0.25 |
| NFWK | ≤ 0.25 |
| MMNV | ≤ 0.25 |
| GNLV | 11.9 |
| GSHK | ≤ 0.25 |
| IPLV | ≤ 0.25 |
| GSLV | 17.9 |
| GILV | 10.9 |
| IALV | 13.1 |
| LNLV | ≤ 0.25 |
| WILV | ≤ 0.25 |
| NALV | ≤ 0.25 |
| QWMF | ≤ 0.25 |
| VRHG | ≤ 0.25 |
| GYNH | ≤ 0.25 |
| TDKY | ≤ 0.25 |
| TGYH | 1.03 |
| IQEV | ≤ 0.25 |
| PSYQ | 1.11 |

| Variant | enrichment ratio |
| --- | --- |
| PWHD | ≤ 0.25 |
| AMWI | ≤ 0.25 |
| AWHD | 24.7 |
| VLVW | ≤ 0.25 |
| AMVW | 11.8 |
| ACNH | ≤ 0.25 |
| NMVW | ≤ 0.25 |
| LWHD | ≤ 0.25 |
| ACGH | 13.6 |
| ACTH | 2.87 |
| AMTS | 13.9 |
| AITS | 9.53 |
| SCPW | ≤ 0.25 |
| KEAN | ≤ 0.25 |
| YKMT | 0.253 |
| GVMF | 2.88 |
| MYDC | ≤ 0.25 |
| VHEE | ≤ 0.25 |
| MGNK | ≤ 0.25 |
| EGFI | ≤ 0.25 |
| EGVD | ≤ 0.25 |
| QFHL | ≤ 0.25 |
| WTPV | ≤ 0.25 |
| FCGM | ≤ 0.25 |

| Variant | enrichment ratio |
| --- | --- |
| WFML | ≤ 0.25 |
| GWCM | ≤ 0.25 |
| QTWG | ≤ 0.25 |
| AMGH | 51 |
| AKTI | 23.6 |
| AMTH | 0.411 |
| AMGD | 11.5 |
| KKTC | ≤ 0.25 |
| AKTD | ≤ 0.25 |
| AIGH | 2.15 |
| AMTD | ≤ 0.25 |
| AITC | 19 |
| KKTI | ≤ 0.25 |
| AMYD | ≤ 0.25 |
| AIFC | ≤ 0.25 |
| DKAP | ≤ 0.25 |
| KDMR | ≤ 0.25 |
| TRNK | ≤ 0.25 |
| HVKY | ≤ 0.25 |
| PFRW | ≤ 0.25 |
| KMGT | ≤ 0.25 |
| QKFN | ≤ 0.25 |
| RPYD | ≤ 0.25 |
| AKTK | ≤ 0.25 |

| Variant | enrichment ratio |
| --- | --- |
| AKTC | 30.2 |
| AKFC | ≤ 0.25 |
| AITI | 10.7 |
| AMPM | ≤ 0.25 |
| AMTI | 11.6 |
| AMIM | 29.3 |
| AMWM | ≤ 0.25 |
| AMVQ | 13.1 |
| NMVQ | ≤ 0.25 |
| NMTI | ≤ 0.25 |
| AMVA | ≤ 0.25 |
| DMSC | ≤ 0.25 |
| KPPG | ≤ 0.25 |
| MFQM | ≤ 0.25 |
| IEMM | ≤ 0.25 |
| MKCV | ≤ 0.25 |
| WYPM | ≤ 0.25 |
| IISF | ≤ 0.25 |
| KMPW | ≤ 0.25 |
| LYRY | ≤ 0.25 |
| PGVK | ≤ 0.25 |
| AMNK | ≤ 0.25 |
| NMGQ | ≤ 0.25 |
| AMAQ | 12.1 |

| Variant | enrichment ratio |
| --- | --- |
| AMFC | ≤ 0.25 |
| AHGQ | ≤ 0.25 |
| AMTC | 20.7 |
| AKAQ | 7.28 |
| NMAQ | ≤ 0.25 |
| AMGQ | 13.7 |
| HQSV | ≤ 0.25 |
| LFRC | ≤ 0.25 |
| PWKY | ≤ 0.25 |
| DPKV | ≤ 0.25 |
| TIQF | 9.01 |
| SQIN | 12.8 |
| NAIN | ≤ 0.25 |
| TGIN | ≤ 0.25 |
| SCIN | 0.637 |
| SGIN | 11.4 |
| SAIN | 11.8 |
| EQIN | ≤ 0.25 |
| KAIN | ≤ 0.25 |
| SRIN | ≤ 0.25 |
| VAML | 7.99 |
| KNIR | ≤ 0.25 |
| SWRM | ≤ 0.25 |
| TMWP | ≤ 0.25 |

| Variant | enrichment ratio |
| --- | --- |
| SLWP | ≤ 0.25 |
| DKCH | ≤ 0.25 |
| VWNG | ≤ 0.25 |
| RGSY | ≤ 0.25 |
| AISY | 5.51 |
| AQSY | 12.7 |
| AGSY | 14.7 |
| GGSY | ≤ 0.25 |
| TGSY | 15.9 |
| AKSY | 2.91 |
| ADSY | ≤ 0.25 |
| AHSY | ≤ 0.25 |
| DTDV | ≤ 0.25 |
| WMKH | ≤ 0.25 |
| MNKP | ≤ 0.25 |
| RIYR | ≤ 0.25 |
| FFTK | ≤ 0.25 |
| WFGI | ≤ 0.25 |
| HTNW | ≤ 0.25 |
| KLTI | ≤ 0.25 |
| MSHF | 2.07 |
| MSHV | 17.4 |
| KSGV | ≤ 0.25 |
| KAGV | ≤ 0.25 |

| Variant | enrichment ratio |
| --- | --- |
| MSGV | 13.8 |
| MRHV | ≤ 0.25 |
| SEQA | ≤ 0.25 |
| GVVG | ≤ 0.25 |
| LEYW | ≤ 0.25 |
| RSAR | ≤ 0.25 |
| EASM | ≤ 0.25 |
| MALQ | 13.1 |
| FILQ | 11.5 |
| FITA | ≤ 0.25 |
| FPLQ | ≤ 0.25 |
| WILQ | ≤ 0.25 |
| NSLQ | 0.291 |
| TSLQ | 16.4 |
| FIMQ | ≤ 0.25 |
| FDLQ | ≤ 0.25 |
| FALQ | 7.48 |
| FQLQ | 17.7 |
| MPLQ | ≤ 0.25 |
| TPCV | ≤ 0.25 |
| HIPN | ≤ 0.25 |
| WRHY | ≤ 0.25 |
| GDYV | ≤ 0.25 |
| LQVN | ≤ 0.25 |

| Variant | enrichment ratio |
| --- | --- |
| DQMY | ≤ 0.25 |
| VHFI | ≤ 0.25 |
| FDRQ | ≤ 0.25 |
| LRHY | ≤ 0.25 |
| FCLQ | 6.86 |
| FSLQ | 11.8 |
| KSLQ | ≤ 0.25 |
| LNSK | ≤ 0.25 |
| QECM | ≤ 0.25 |
| TCYA | 1.75 |
| TCNM | 1.24 |
| TCCM | 20 |
| VECM | 0.698 |
| TCGM | 15.3 |
| TCIM | 0.447 |
| TCTM | 21.1 |
| TCYM | 12.1 |
| TCYN | 3.25 |
| TCWM | ≤ 0.25 |
| FCTM | ≤ 0.25 |
| IMKY | ≤ 0.25 |
| VMEY | ≤ 0.25 |
| TYKQ | ≤ 0.25 |
| IGCI | ≤ 0.25 |

| Variant | enrichment ratio |
| --- | --- |
| THAC | 6.19 |
| SQFC | ≤ 0.25 |
| WRVD | ≤ 0.25 |
| ISHC | ≤ 0.25 |
| YTMN | ≤ 0.25 |
| EMDR | ≤ 0.25 |
| DSWL | ≤ 0.25 |
| RECW | ≤ 0.25 |
| FMGG | ≤ 0.25 |
| EQVK | ≤ 0.25 |
| VECQ | 8.23 |
| TCCI | 7.17 |
| TCCQ | 12.5 |
| VECK | ≤ 0.25 |
| TCCK | 21.6 |
| TCKQ | ≤ 0.25 |
| TDEN | ≤ 0.25 |
| QTMG | ≤ 0.25 |
